Source: PubChem BioAssay (EPA / NIEHS)
Where “and” joins values, the source holds several entries; their conditions need not be identical. Equal entries are not always repeated. Results filed as inconclusive are left out. Calls of active or inactive are those of the source. Rule for the calls, unless noted: active = hit-call score of the fitted dose curve at least 0.9, where 1 is the maximum; inconclusive = response in the unintended direction; inactive = score below 0.9.

What was measured:
[1] = biological target: human Peroxisome Proliferator-activated Receptor alpha (PPARa), PPARA (gene 5465) (UniProt Q07869); assay: ATG_PPARa_TRANS: Attagene TRANS-FACTORIAL HepG2 Assay for human Peroxisome Proliferator-activated Receptor alpha (PPARa) (AID 2283001);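 for AC50: potency for gain of reporter signal over DMSO so agonist or activator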
Summary of the method: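 Read-out is fluorescence of reporter cDNA fragments resolved by capillary electrophoresis after RT-PCR. Human HepG2 liver cells carried transfected PPARa-Gal4 chimera and GAL4-UAS reporter units, treated 24 h; activity scored as increase over DMSO.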

[2] = biological target: human Retinoic Acid Receptor beta (RARb), RARB (gene 5915) (UniProt P10826); assay: ATG_RARb_TRANS: Attagene TRANS-FACTORIAL HepG2 Assay for human Retinoic Acid Receptor beta (AID 2283004)
Summary of the method: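 Transient transfection of HepG2 with multiple reporter units → chemical dosing, 24 h → total RNA isolation → RT with oligo(dT) → reporter-specific PCR, 6-FAM primer extension, HpaI digest → capillary electrophoresis. Positive direction vs DMSO control.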

[3] = biological target: Retinoic acid receptor alpha (Homo sapiens) (UniProt P10276); assay: ATG_RARa_TRANS: Attagene TRANS-FACTORIAL HepG2 Assay for human Retinoic Acid Receptor alpha (RARa) (AID 2283005)
Summary of the method: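 Reporter transcripts, measured by RT-PCR with fluorescent labeling and capillary electrophoresis after 24 h dosing, reflect activity of an exogenous human RARa–GAL4 fusion in transiently transfected HepG2. Fitted for increase relative to DMSO.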

[4] = biological target: Peroxisome proliferator-activated receptor gamma (Homo sapiens) (UniProt P37231); assay: ATG_PPARg_TRANS: Attagene TRANS-FACTORIAL HepG2 Assay for human Peroxisome Proliferator-activated Receptor-gamma (PPARg) (AID 2283007)
Summary of the method: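 HepG2 cells transiently transfected with multiplexed GAL4-UAS reporter units and exogenous chimeric NR-Gal4 proteins; reporter mRNA quantified after 24 h compound exposure by RT-PCR, fluorescent labelling, HpaI digestion and capillary electrophoresis; gain-of-signal fitted versus DMSO baseline.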

[5] = biological target: Nuclear receptor subfamily 1 group I member 2 (Homo sapiens) (UniProt O75469); assay: ATG_PXR_TRANS: Attagene TRANS-FACTORIAL HepG2 Assay for human Pregnane X Receptor (PXR) (AID 2283008)
Summary of the method: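 HepG2 cells transiently transfected with multiple reporter units, here a PXR-GAL4 chimera driving a GAL4-UAS reporter; 24 h compound exposure. Reporter mRNA measured by RT-PCR, FAM labelling and capillary electrophoresis; gain of signal fitted against DMSO baseline.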

[6] = biological target: human RAR-related Orphan Receptor beta (RORb), RORB (gene 6096) (UniProt Q92753); assay: ATG_RORb_TRANS: Attagene TRANS-FACTORIAL HepG2 Assay for human RAR-related Orphan Receptor beta (RORb) (AID 2283010)
Summary of the method: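 HepG2 cells transiently transfected with GAL4-UAS reporter units expressing chimeric NR-Gal4 protein; reporter mRNA measured 24 h after dosing by RT-PCR, 6-FAM labelling and capillary electrophoresis. Gain-of-signal fitted relative to DMSO baseline.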

[7] = read-out: Intercellular Adhesion Molecule 1 (ICAM1), ICAM1 (gene 3383); assay: BSK_3C_ICAM1: BioMAP Diversity Plus: 3C Assay for Intercellular Adhesion Molecule 1 (ICAM1) Biomarker Activity (AID 2283003; active = hit-call score of the fitted dose curve at least 0.9, where 1 is the maximum; inactive = score below 0.9); details: primary human endothelial cells (HUVEC); actives raise or lower the signal
Summary of the method: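 HUVEC primary cells stimulated under 3C conditions; ICAM1 measured by ELISA 24 h after compound dosing. Curves fitted bidirectionally against the DMSO baseline. Overt cytotoxicity checked by SRB staining of parallel cultures.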

[8] = BSK_3C_Proliferation: Cell Proliferation Assessment in the BioMAP Diversity Plus: 3C Assay (AID 2283006; active = hit-call score of the fitted dose curve at least 0.9, where 1 is the maximum; inactive = score below 0.9;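 for AC50: potency may reflect either rise or fall in cell number versus DMSO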); details: primary human endothelial cells (HUVEC)
Summary of the method: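 Subconfluent HUVEC (3C system) cultured with chemical; relative cell number read at 48 h by sulforhodamine B total-protein staining (0.1% SRB after 10% TCA fixation, 560 nm). Bidirectional fit relative to DMSO.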

[9] = biological target: human Retinoic Acid Receptor gamma (RARg), RARG (gene 5916) (UniProt P13631); assay: ATG_RARg_TRANS: Attagene TRANS-FACTORIAL HepG2 Assay for human Retinoic Acid Receptor gamma (RARg) (AID 2283009)
Summary of the method: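 HepG2 transiently transfected with GAL4-UAS reporter units and chimeric NR-Gal4 constructs; 24 h compound exposure. Reporter mRNA quantified by RT-PCR, FAM labeling, HpaI digestion and capillary electrophoresis; gain-of-signal versus DMSO.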

Measured: AC50

Chain of Peroxisome proliferator-activated receptor gamma (Homo sapiens) (P37231 whole entry, looked up, the tested form may be a part): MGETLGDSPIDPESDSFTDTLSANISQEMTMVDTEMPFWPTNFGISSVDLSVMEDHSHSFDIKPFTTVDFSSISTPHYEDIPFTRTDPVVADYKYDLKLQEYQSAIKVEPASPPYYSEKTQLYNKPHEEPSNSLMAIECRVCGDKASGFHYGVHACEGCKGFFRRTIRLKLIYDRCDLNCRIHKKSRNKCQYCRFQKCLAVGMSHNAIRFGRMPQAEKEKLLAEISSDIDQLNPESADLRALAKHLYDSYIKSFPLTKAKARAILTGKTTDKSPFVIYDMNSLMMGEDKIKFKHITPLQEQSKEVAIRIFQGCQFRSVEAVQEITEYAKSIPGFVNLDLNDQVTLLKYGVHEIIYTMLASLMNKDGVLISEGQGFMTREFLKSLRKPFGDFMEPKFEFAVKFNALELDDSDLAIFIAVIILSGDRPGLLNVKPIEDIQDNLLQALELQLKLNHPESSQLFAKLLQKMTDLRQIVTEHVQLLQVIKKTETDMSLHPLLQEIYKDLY
Chain of human Retinoic Acid Receptor beta (RARb), RARB (gene 5915) (P10826 whole entry, looked up): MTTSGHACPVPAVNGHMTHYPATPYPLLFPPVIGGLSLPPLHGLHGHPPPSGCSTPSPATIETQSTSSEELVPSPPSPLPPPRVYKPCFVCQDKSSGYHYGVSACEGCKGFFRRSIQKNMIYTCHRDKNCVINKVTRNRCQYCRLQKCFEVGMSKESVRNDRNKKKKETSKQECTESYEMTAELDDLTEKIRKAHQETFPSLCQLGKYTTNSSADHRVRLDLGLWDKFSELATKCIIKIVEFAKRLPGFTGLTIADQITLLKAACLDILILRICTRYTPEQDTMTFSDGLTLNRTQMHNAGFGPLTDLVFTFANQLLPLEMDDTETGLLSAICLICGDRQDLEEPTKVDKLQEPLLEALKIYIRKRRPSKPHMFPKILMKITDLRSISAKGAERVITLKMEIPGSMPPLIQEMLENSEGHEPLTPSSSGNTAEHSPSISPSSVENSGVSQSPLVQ
Chain of human Peroxisome Proliferator-activated Receptor alpha (PPARa), PPARA (gene 5465) (Q07869 whole entry, looked up, the tested form may be a part): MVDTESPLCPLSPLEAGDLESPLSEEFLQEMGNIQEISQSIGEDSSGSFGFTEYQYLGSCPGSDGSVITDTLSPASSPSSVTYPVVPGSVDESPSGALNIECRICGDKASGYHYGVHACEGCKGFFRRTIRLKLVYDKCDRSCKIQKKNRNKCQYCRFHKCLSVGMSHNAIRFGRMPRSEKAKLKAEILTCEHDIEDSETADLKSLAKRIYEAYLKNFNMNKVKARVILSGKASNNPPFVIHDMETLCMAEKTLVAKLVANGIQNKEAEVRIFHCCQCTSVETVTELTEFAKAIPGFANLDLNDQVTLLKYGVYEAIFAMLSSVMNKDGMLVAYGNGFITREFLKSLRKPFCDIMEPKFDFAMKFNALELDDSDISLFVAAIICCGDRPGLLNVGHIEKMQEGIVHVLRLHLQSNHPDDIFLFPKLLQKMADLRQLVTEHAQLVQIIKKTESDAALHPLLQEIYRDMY
Chain of Retinoic acid receptor alpha (Homo sapiens) (P10276 whole entry, looked up, the tested form may be a part): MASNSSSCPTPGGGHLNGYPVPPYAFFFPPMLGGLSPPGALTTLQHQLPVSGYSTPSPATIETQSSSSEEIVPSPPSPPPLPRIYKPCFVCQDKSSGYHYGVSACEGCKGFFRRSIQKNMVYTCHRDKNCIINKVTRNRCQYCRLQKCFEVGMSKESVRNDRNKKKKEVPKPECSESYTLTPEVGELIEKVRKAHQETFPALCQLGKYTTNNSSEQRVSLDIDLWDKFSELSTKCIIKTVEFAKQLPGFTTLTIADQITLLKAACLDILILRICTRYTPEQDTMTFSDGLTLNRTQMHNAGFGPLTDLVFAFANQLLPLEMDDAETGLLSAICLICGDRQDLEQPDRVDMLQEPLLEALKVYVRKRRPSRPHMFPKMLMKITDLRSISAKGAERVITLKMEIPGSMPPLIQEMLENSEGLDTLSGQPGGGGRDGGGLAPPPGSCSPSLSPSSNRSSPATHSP
Chain of Nuclear receptor subfamily 1 group I member 2 (Homo sapiens) (O75469 whole entry, looked up, the tested form may be a part): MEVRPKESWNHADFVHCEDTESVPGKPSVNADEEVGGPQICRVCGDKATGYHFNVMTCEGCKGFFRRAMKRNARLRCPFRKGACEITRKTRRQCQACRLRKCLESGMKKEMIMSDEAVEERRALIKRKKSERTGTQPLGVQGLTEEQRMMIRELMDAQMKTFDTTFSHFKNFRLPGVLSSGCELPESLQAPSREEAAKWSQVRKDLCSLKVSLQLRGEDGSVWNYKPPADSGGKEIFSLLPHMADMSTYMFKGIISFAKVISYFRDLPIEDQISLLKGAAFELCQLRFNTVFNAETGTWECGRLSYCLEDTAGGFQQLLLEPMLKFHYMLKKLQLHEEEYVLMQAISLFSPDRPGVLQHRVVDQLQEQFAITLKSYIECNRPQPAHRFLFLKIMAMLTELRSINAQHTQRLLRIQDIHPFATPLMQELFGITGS
Chain of human Retinoic Acid Receptor gamma (RARg), RARG (gene 5916) (P13631 whole entry, looked up, the tested form may be a part): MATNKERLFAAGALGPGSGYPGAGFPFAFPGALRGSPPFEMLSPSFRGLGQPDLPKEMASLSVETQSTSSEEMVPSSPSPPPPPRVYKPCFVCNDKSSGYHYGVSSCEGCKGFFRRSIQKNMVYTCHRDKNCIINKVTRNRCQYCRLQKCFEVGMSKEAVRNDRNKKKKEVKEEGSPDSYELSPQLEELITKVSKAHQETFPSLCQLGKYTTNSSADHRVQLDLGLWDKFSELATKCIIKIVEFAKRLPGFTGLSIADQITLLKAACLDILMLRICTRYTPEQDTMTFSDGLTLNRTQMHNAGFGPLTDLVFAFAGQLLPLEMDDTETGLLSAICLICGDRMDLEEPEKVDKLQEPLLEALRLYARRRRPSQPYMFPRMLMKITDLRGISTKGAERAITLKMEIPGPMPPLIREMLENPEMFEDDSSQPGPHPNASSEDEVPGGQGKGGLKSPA
Chain of human RAR-related Orphan Receptor beta (RORb), RORB (gene 6096) (Q92753 whole entry, looked up, the tested form may be a part): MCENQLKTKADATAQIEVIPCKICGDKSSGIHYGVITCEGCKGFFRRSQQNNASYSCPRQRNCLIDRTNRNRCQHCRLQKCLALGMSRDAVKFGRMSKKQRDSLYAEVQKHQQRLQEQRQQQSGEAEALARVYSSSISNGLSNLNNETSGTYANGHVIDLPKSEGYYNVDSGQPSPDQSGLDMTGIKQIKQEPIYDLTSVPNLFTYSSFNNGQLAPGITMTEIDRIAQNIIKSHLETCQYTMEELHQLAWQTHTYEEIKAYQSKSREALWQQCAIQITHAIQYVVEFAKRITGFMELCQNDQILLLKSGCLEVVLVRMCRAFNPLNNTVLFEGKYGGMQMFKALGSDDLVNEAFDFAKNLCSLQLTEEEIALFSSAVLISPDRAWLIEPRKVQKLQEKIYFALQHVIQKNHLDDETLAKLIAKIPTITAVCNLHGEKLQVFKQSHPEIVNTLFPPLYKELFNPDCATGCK

O=[N+]([O-])c1ccc(O)cc1C(F)(F)F
active: [4] 38.7 µM
inactive: [1] | [2] | [3] | [5] | [6]

CCOc1ccc(NC(=O)CC(C)=O)cc1
inactive: [1] | [2] | [5] | [6]

OCC#CCO
inactive: [1] | [2] | [3] | [4]

CCCCCCCCCCCCCCCC(=O)OC/C=C(C)/C=C/C=C(C)/C=C/C1=C(C)CCCC1(C)C
active: [8] 4.06 µM | [4] 37.9 µM | [5] 2.82 µM
inactive: [1] | [7] | [6]

C=C(C)[C@H]1CC=C(C)C(=O)C1
inactive: [1] | [7] | [8] | [5]
active: [4] 68.7 µM

CCCCCCCCCCCCCCN(CCO)CCO
inactive: [1] | [2] | [3] | [5]

CC1(C)C(=O)N(Cl)C(=O)N1Br
inactive: [1] | [2] | [3] | [4]

CCc1ccc(O)cc1
inactive: [1] | [2] | [4] | [6]

OCCc1ccccc1
inactive: [1] | [2] | [3]

CCN(CCN)c1cccc(C)c1
inactive: [1] | [2] | [4] | [5] | [9]

CCCCCCCCCCCC(=O)OC[C@@H](O)[C@H]1OC[C@H](O)[C@H]1O
inactive: [1] | [2] | [3] | [4]

Cc1ccc(S(N)(=O)=O)cc1
inactive: [1] | [2] | [3] | [5] | [9]

CC(C)(C)CC(C)(C)c1ccc(OCCOCC[N+](C)(C)Cc2ccccc2)cc1
inactive: [2] | [4]
active: [1] 14.4 µM | [7] 8.87 µM | [8] 7.08 µM

C=CC(C)(O)CCC=C(C)C (centres undefined)
not listed: [3] | [9]
inactive: all other assays above

CC(C=O)Cc1ccc(C(C)(C)C)cc1 (centres undefined)
active: [1] 40.7 µM | [7] 31.1 µM | [8] 30.9 µM | [4] 79.1 µM | [5] 23.1 µM

Cc1cc(S(=O)(=O)O)ccc1N=Nc1c(O)ccc2ccccc12
not listed: [7] | [8]
inactive: all other assays above

CC=Cc1ccc(OCC)c(O)c1
inactive: [1] | [7] | [8]
active: [4] 31.8 µM

C=CC(=C)CCCC(C)(C)OC(C)=O
inactive: [1] | [2] | [4] | [5]

COC(CC(C)CCCC(C)(C)O)OC (centres undefined)
inactive: [1] | [2] | [3] | [5]

COc1ccccc1N=Nc1c(S(=O)(=O)O)cc2cc(S(=O)(=O)O)cc(NC(C)=O)c2c1O
not listed: [3] | [7] | [8]
inactive: all other assays above

[O-]n1ccccc1=S.[O-]n1ccccc1=S.[Zn+2]
inactive: [1] | [2] | [3] | [4] | [6]

CN(C)C(=O)Nc1ccc(Oc2ccc(Cl)cc2)cc1
inactive: [1] | [7] | [8]
active: [4] 17.4 µM

O=C(O)CNc1ccccc1
active: [5] 27.3 µM
inactive: [1] | [2] | [3] | [4] | [6]

C=C(C)C(=O)OCCOCCOCCOC(=O)C(=C)C
inactive: [1] | [7] | [8] | [4] | [5]

CCCOCCO
inactive: [1] | [2] | [4] | [5] | [6]

COc1ccc(CCO)cc1
inactive: [1] | [2] | [4] | [9]

CC(=O)Nc1ccc(C(=O)CCl)cc1
active: [1] 2.66 µM | [7] 8.45 µM | [8] 6.13 µM | [4] 2.31 µM
inactive: [2] | [5]

CCCCOC(=O)CCCCCCCC(=O)OCCCC
inactive: [1] | [7] | [8] | [5]

CCCC(C)C(O)CC (centres undefined)
not listed: [6] | [7] | [8]
inactive: all other assays above

c1ccc2cc(Nc3ccc(Nc4ccc5ccccc5c4)cc3)ccc2c1
not listed: [2] | [3] | [9]
inactive: all other assays above

C=CC(=O)OCCC#N
active: [4] 6.89 µM
not listed: [7] | [8]
inactive: all other assays above

CCCCCCC(CO)CCCC (centres undefined)
active: [8] 37.6 µM and 31.2 µM
not listed: [2] | [6]
inactive: all other assays above

CCC1CCCCC1
not listed: [7] | [8]
inactive: all other assays above

CCCC1O[C@@H]2C[C@H]3[C@@H]4CCC5=CC(=O)C=C[C@]5(C)[C@H]4[C@@H](O)C[C@]3(C)[C@]2(C(=O)CO)O1 (some centres undefined)
active: [5] 1.36 µM
inactive: [1] | [2] | [4] | [9]

CC1(C)COCN1
inactive: [1] | [2] | [3] | [5]

CCCCCCCCc1ccc(S(=O)(=O)O)cc1
active: [4] 23.6 µM
not listed: [7] | [8]
inactive: all other assays above
